Test results reported in PubChem BioAssay (NCATS).
Records with an inconclusive call do not appear. A call without a number means that no potency is given here. Unmarked numbers belong to inactive results. The source made the active and inactive calls. Calls follow the shape of the dose curve; as a rule, active = well fitted curve in the direction sought with a large enough effect; inconclusive = small, poorly fitted or top-dose-only effect, or another doubt; inactive = no such curve, though single readings can be large; an effect the other way counts as inactive or inconclusive. Bridge positions count the residues as written; N and C are the ends. Square brackets hold non-standard residues; d marks the D form. Side chains are listed from the residue outwards. Peptide text beside a SMILES is read from it. * marks the point of attachment. Phg(4-OMe) = COc1ccc([C@H](N)C(=O)O)cc1; d(aIle) = CC[C@H](C)[C@@H](N)C(=O)O; d(aThr) = C[C@@H](O)[C@@H](N)C(=O)O; NMeF = CN[C@@H](Cc1ccccc1)C(=O)O; Isobutyryl = CC(C)C(=O)*

Assays:
[1] = OV-KATE Cancer Cell Toxicity qHTS against the NCATS CANVASS Library (AID 1347345); also: potency is read from the fitted curve at half-maximal effect
Procedure, shortened: (§1)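 1000 cells/well seeded and rested 4 h at 37 °C before pin transfer of compounds in an 11-pnt series. Exposure 72 h at 37 °C/5% CO2; viability by CellTiter-Glo luminescence after 15 min at room temperature.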

[2] = HPAF-II Cancer Cell Toxicity qHTS against the NCATS CANVASS Library (AID 1347346); also: nearly all actives have a fitted effect of over 55% in size; also: potency is read from the fitted curve at half-maximal effect; as to activity change, negative = cytotoxicity: series mostly up to about 38 µM
Procedure, shortened: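 Cytotoxicity read-out was CellTiter-Glo luminescence after 72 h at 37 degrees C exposure of HPAF-II cells (1000/well) to compounds in an 11-point titration.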

[3] = A2780 Cisplatin Sensitive Ovarian Cancer Cell Toxicity qHTS against the NCATS CANVASS Library (AID 1347353); also: nearly all actives have a fitted effect of over 60% in size; also: potency is read from the fitted curve at half-maximal effect; as to activity change, negative = cytotoxicity: series mostly up to about 46 µM
Procedure, shortened: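 Cisplatin-sensitive A2780 ovarian cells (750/well) received compound in 11 concentrations, and were incubated 72 h at 37 °C. ATP content was measured by ATPLite luminescence; bortezomib served as control.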

[4] = UWB1.289-WTBRCA1 Cancer Cell Toxicity qHTS against the NCATS CANVASS Library (AID 1347354)
Procedure, shortened: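 Toxicity was measured as CellTiter-Glo luminescence after 72 h exposure to an 11-point compound series. Compound was added to 1000 cells/well 4 h after seeding.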

[5] = HPAF-II 24hr Apoptosis Induction qHTS against the NCATS CANVASS Library (AID 1347356)
Procedure, shortened: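 Caspase-Glo 3/7 luminescence, read after 15 min room-temperature development, measures apoptosis in HPAF-II cells treated 24 h at 37 degrees C with an 11-point concentration series; 500 cells/well; doxorubicin control.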

[6] = SDT Cancer Cell Toxicity qHTS against the NCATS CANVASS Library (AID 1347365); also: nearly all actives have a fitted effect of over 60% in size; also: potency is read from the fitted curve at half-maximal effect;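 as to activity change, negative = cytotoxicity: SDT canine glioma cells 500 per well in 1536 well plates; series mostly up to about 46 µM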
Procedure, shortened: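 Cytotoxicity taken from CellTiterGlo ATP luminescence after 72 hr at 37C, 5% CO2. Canine glioma line SDT, 500 cells/well, treated at 11 concentrations; bortezomib dose series as control.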

[7] = G06 Cancer Cell Toxicity qHTS against the NCATS CANVASS Library (AID 1347368); also: nearly all actives have a fitted effect of over 60% in size; also: potency is read from the fitted curve at half-maximal effect; as to activity change, negative = cytotoxic: series mostly up to about 46 µM
Procedure, shortened: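 Viability measured by CellTiterGlo ATP luminescence after 72 hr at 37C, 5% CO2. Canine G06 glioma cells plated at 500/well. Compounds tested as 11-point qHTS titrations.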

[8] = qHTS for Hypoxia signaling pathway (HIF-1) antagonists against the NCATS CANVASS Library (AID 1347374); also: nearly all actives have a fitted effect of over 60% in size; also: potency is read from the fitted curve at half-maximal effect;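 as to activity change, negative = inhibition: HRE-bla ME-180 cells stimulated with cobalt chloride to stabilize HIF-1alpha; series mostly up to about 38 µM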
Procedure, shortened: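 Antagonism scored as loss of CoCl2-driven (60 uM stock added) HRE beta-lactamase signal, read by CCF4 FRET at 460/530 nm. Compounds were tested in an 11-point series on ME-180 reporter cells for 17 hrs at 37C, with parallel CellTiter-Glo cytotoxicity.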

[9] = qHTS for activators of Nrf2/ARE signaling pathway screened against the NCATS CANVASS Library (AID 1347391); also: nearly all actives have a fitted effect of over 60% in size; also: potency is read from the fitted curve at half-maximal effect
Procedure, shortened: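 Eleven-point qHTS, 16 h treatment of HepG2 cells carrying an ARE-driven beta-lactamase reporter; CCF4 ratio read (405 nm excitation, 460 and 530 nm emission), with CellTiter-Glo ATP luminescence for viability.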

[10] = Vero-766 cells viability qHTS against the NCATS CANVASS Library: Counterscreen for Zika virus inhibition assay (AID 1347394); also: nearly all actives have a fitted effect of over 60% in size; also: potency is read from the fitted curve at half-maximal effect; as to activity change, negative = cytotoxic: series mostly up to about 46 µM
Procedure, shortened: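 CellTiter Glo luminescence measured cytotoxicity after 72 h at 37C in uninfected Vero 766 cells, plated at 1000 cells/well. Compounds were applied in an 11-point series. Wells without cells defined 100% inhibition.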

[11] = UWB1.289 Cancer Cell Toxicity qHTS against the NCATS CANVASS Library (AID 1347347); also: nearly all actives have a fitted effect of over 60% in size; also: potency is read from the fitted curve at half-maximal effect; as to activity change, negative = cytotoxicity: series mostly up to about 38 µM
Procedure, shortened: as §1

[12] = SW1088 Cancer Cell Toxicity qHTS against the NCATS CANVASS Library (AID 1347350); also: nearly all actives have a fitted effect of over 75% in size; also: potency is read from the fitted curve at half-maximal effect; as to activity change, negative = cytotoxicity: series mostly up to about 38 µM
Procedure, shortened: as §1

[13] = U-118MG Cancer Cell Toxicity qHTS against the NCATS CANVASS Library (AID 1347351); also: potency is read from the fitted curve at half-maximal effect; as to activity change, negative = cytotoxicity: series mostly up to about 38 µM
Procedure, shortened: as §1

[14] = DH5-alpha competent E. coli microbial cell viability qHTS against the NCATS CANVASS Library (AID 1347377); conditions: outcome: dose series up to 46.1 µM unless noted
Procedure, shortened: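 Bacterial viability as ATP-dependent luminescence (BacTiter-Glo), read after overnight 37 °C exposure of DH5-alpha competent E. coli to compounds in 11-point titration.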

[15] = qHTS assay for small molecule disruptors of mitochondrial membrane potential screened against the NCATS CANVASS Library (AID 1347389); also: nearly all actives have a fitted effect of over 60% in size; also: potency is read from the fitted curve at half-maximal effect; as to activity change, negative = depolarization: series mostly up to about 46 µM
Procedure, shortened: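 Mitochondrial membrane potential in HepG2: 1 h compound treatment (11-point concentration series), 30 min m-MPI dye at 37C, then dual fluorescence of J-aggregates (ex 540/em 590) and monomers (ex 490/em 535); lower red/green ratio indicates depolarization.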

[16] = qHTS for inhibitors of ER calcium dysfunction: SERCaMP assay screened against the NCATS CANVASS Library (AID 1347393);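 also: series mostly up to about 77 µM; lower secreted reporter signal means inhibitor of ER calcium depletion; nearly all actives have a fitted effect of over 40% in size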
Procedure, shortened: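 qHTS in SH-SY5Y reporter cells: 16 h compound pretreatment, 4 h thapsigargin, then secreted Gaussia luciferase measured by luminescence.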

[17] = qHTS for inhibitors of Wild type Zika virus screened against the NCATS CANVASS Library (AID 1347396);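 also: ATP luminescence of surviving cells so rescue from viral cell killing; series mostly up to about 46 µM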
Procedure, shortened: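 Luminescent CellTiter Glo read-out of virus-induced cytotoxicity, 72 h post-infection, in Vero 766 cells. Compounds were tested at 11 concentrations; uninfected, vehicle-treated wells defined 100% inhibition.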

[18] = Panc-1005 Cancer Cell Toxicity qHTS against the NCATS CANVASS Library (AID 1347349); also: nearly all actives have a fitted effect of over 60% in size; also: potency is read from the fitted curve at half-maximal effect; as to activity change, negative = cytotoxicity: series mostly up to about 38 µM
Procedure, shortened: as §1

[19] = MCF7 Cancer Cell Toxicity qHTS against the NCATS CANVASS Library (AID 1347369); as to activity change, negative = cytotoxicity: series mostly up to about 46 µM
Procedure, shortened: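 Cytotoxicity was measured as CellTiterGlo luminescence (ATP) after 72 h at 37 °C. The cells were MCF7 at 500 per well, with an 11-point compound concentration series.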

[20] = qHTS for Antimalaria activity screened against the NCATS CANVASS Library (AID 1347380); also: nearly all actives have a fitted effect of over 40% in size; also: potency is read from the fitted curve at half-maximal effect;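 as to activity change, negative = inhibition: Plasmodium falciparum strain Dd2 asexual parasites grown in red blood cells; series mostly up to about 29 µM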
Procedure, shortened: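 SYBR Green fluorescence at 485/535 nm was read 18 hr after lysis. This followed a 72 hr incubation at 37C in 5% O2, 5% CO2 of Dd2-infected erythrocytes (0.3% parasitemia, 2.5% final hematocrit) with compounds titrated over 11 concentrations.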

O[C@H]1c2ccccc2-c2c3c(cc4c2[C@@H]1NCC4)OCO3
Potency [1]: inactive | Potency [2]: 18.8 µM (active) | Potency [3]: 11.8 µM (active) | Potency [4]: inactive | outcome [5]: inactive | Potency [6]: 18.7 µM (active) | Potency [7]: 16.6 µM (active) | Potency [8]: 18.8 µM (active) | Potency [9]: 18.6 µM (active) | Potency [10]: 20.9 µM (active)

C[C@]12CCC[C@](C)(C(=O)O)[C@@H]1CC[C@@]1(C)c3cocc3CC[C@H]21
Potency [1]: inactive | Potency [11]: inactive | Potency [12]: inactive | Potency [13]: inactive | Potency [3]: inactive | Potency [4]: inactive | Potency [6]: inactive | Potency [7]: inactive | Potency [8]: inactive | outcome [14]: inactive | Potency [15]: inactive | Potency [16]: inactive | Potency [10]: inactive | outcome [17]: inactive

COc1c(O)cc2c(c1O)C(=O)c1c(coc1C)C2=O
Potency [2]: inactive | Potency [11]: inactive | Potency [18]: inactive | Potency [4]: inactive | outcome [5]: inactive | Potency [19]: inactive | Potency [8]: 14.9 µM (active) | outcome [14]: inactive | Potency [15]: 10.5 µM (active) | Potency [9]: 7.41 µM (active) | Potency [10]: inactive | outcome [17]: inactive

CC(C)C[C@@H]1c2c(O)c(C=O)c(O)c(C=O)c2O[C@]2(C)C=C[C@@H](C(C)C)C[C@H]12
Potency [1]: inactive | Potency [2]: inactive | Potency [18]: inactive | Potency [13]: inactive | Potency [3]: inactive | Potency [4]: inactive | Potency [6]: inactive | Potency [7]: inactive | Potency [19]: inactive | outcome [14]: inactive | Potency [15]: inactive | Potency [9]: inactive | Potency [16]: inactive | Potency [10]: inactive | outcome [17]: inactive

CN1CC[C@]2(c3cccc4c3N[C@H]3N(C)CC[C@@]43[C@]34CCN(C)[C@H]3Nc3ccccc34)c3ccccc3N[C@H]12
Potency [1]: 18.8 µM (active) | Potency [11]: 18.8 µM (active) | Potency [18]: 21.1 µM (active) | Potency [13]: 7.49 µM (active) | Potency [6]: 4.18 µM (active) | Potency [7]: 7.43 µM (active) | outcome [14]: inactive | Potency [20]: 0.0375 µM (active) | Potency [15]: inactive | Potency [10]: 20.9 µM (active)

CC[C@H](C)[C@H]1NC(=O)[C@@H](NC(=O)C(C)C)[C@@H](C)OC(=O)[C@H](COC(=O)CNC(C)=O)NC(=O)[C@@H]([C@@H](C)O)NC(=O)[C@H](Cc2ccccc2)N(C)C(=O)[C@H](c2ccc(OC)cc2)NC1=O (Isobutyryl-T[d(aIle)][Phg(4-OMe)][NMeF][d(aThr)]S([Gly-Ac]); ester 1-C)
Potency [1]: inactive | Potency [11]: inactive | Potency [18]: inactive | Potency [12]: inactive | Potency [13]: inactive | Potency [3]: inactive | Potency [4]: inactive | outcome [5]: inactive | Potency [6]: inactive | Potency [7]: inactive | Potency [8]: inactive | outcome [14]: inactive | Potency [20]: inactive | Potency [15]: inactive | Potency [10]: inactive | outcome [17]: inactive

C=C1CC[C@@H](O[C@H]2C[C@@](O)([C@H](C)NC(=O)c3[nH]c(C)c(Cl)c3Cl)[C@H](O)[C@@H](C)O2)[C@@H]2C=C[C@H](C)C(/C(O)=C3/C(=O)[C@H](C(C)C)N([C@@H]4O[C@H](C)[C@H](OC(N)=O)[C@H](OC(C)=O)[C@@H]4OC)C3=O)[C@@H]12 (some centres undefined)
Potency [1]: inactive | Potency [12]: 5.95 µM (active) | Potency [13]: inactive | Potency [4]: inactive | Potency [6]: inactive | Potency [19]: inactive | Potency [8]: 16.7 µM (active) | Potency [15]: 16.6 µM (active) | Potency [9]: inactive | Potency [16]: inactive | Potency [10]: inactive | outcome [17]: inactive

CC(=O)Oc1cc2c(c(OC(C)=O)c1C1CCc3cc(Cl)c(Cl)n31)C(=O)n1c-2cc(Cl)c1Cl (centres undefined)
Potency [2]: 10.6 µM (active) | Potency [11]: 3.34 µM (active) | Potency [18]: 6.68 µM (active) | Potency [12]: 4.73 µM (active) | Potency [13]: 13.3 µM (active) | Potency [3]: 11.8 µM (active) | outcome [5]: inactive | Potency [6]: 10.5 µM (active) | Potency [7]: 14.8 µM (active) | Potency [8]: 3.34 µM (active) | Potency [15]: 2.09 µM (active) | Potency [9]: inactive | Potency [10]: 9.33 µM (active)

Cc1occ2c1C(=O)c1c(cc(O)c(O)c1O)C2=O
Potency [1]: inactive | Potency [12]: 5.95 µM (active) | Potency [13]: 13.3 µM (active) | Potency [4]: inactive | outcome [5]: inactive | Potency [6]: 1.05 µM (active) | outcome [14]: inactive | Potency [15]: 7.41 µM (active) | outcome [17]: inactive

C=C(C)CC[C@H](Cc1c(O)cc(O)c2c1O[C@H](c1ccc(O)cc1)CC2=O)C(=C)C
Potency [1]: inactive | Potency [2]: inactive | Potency [18]: inactive | Potency [12]: 23.7 µM (active) | Potency [13]: inactive | Potency [3]: 23.5 µM (active) | Potency [4]: inactive | outcome [5]: inactive | Potency [7]: inactive | Potency [19]: inactive | Potency [20]: inactive | Potency [15]: 8.31 µM (active) | Potency [10]: 18.6 µM (active)

COc1cc2c(cc1OC)[C@@H](c1ccc3c(c1)OCO3)C(C)C(C)C2=O (some centres undefined)
Potency [1]: inactive | Potency [13]: inactive | Potency [4]: inactive | outcome [5]: inactive | Potency [6]: inactive | Potency [19]: inactive | outcome [14]: inactive | Potency [20]: inactive | Potency [15]: inactive | Potency [10]: inactive | outcome [17]: inactive

C=C1CC[C@@H](Br)C(C)(C)[C@]12CC=C(C)C(=O)C2
Potency [1]: inactive | Potency [11]: inactive | Potency [18]: inactive | Potency [13]: inactive | Potency [3]: inactive | Potency [4]: inactive | Potency [6]: inactive | Potency [7]: inactive | Potency [19]: inactive | Potency [8]: inactive | Potency [20]: inactive | Potency [9]: 16.6 µM (active) | Potency [10]: inactive | outcome [17]: inactive

COc1cc(C2OCC3C(c4ccc(O)c(OC)c4)OCC23)ccc1O (centres undefined)
activity change, negative = cytotoxicity [1]: -0.541% [at 7.64 µM] | activity change, negative = cytotoxicity [11]: -13.2% [at 7.64 µM] | activity change, negative = cytotoxicity [18]: -5.51% [at 7.64 µM] | outcome [12]: inactive [at 7.64 µM] | activity change, negative = cytotoxicity [13]: -4.99% [at 7.64 µM] | outcome [3]: inactive [at 9.19 µM] | outcome [4]: inactive [at 7.64 µM] | activity change, negative = cytotoxicity [6]: 2.04% [at 9.19 µM] | outcome [7]: inactive [at 9.19 µM] | outcome [14]: inactive [at 9.19 µM] | activity change, negative = depolarization [15]: 2.39% [at 9.19 µM] | Potency [9]: 0.305 µM (active) | activity change, negative = inhibition [16]: 43.6% [at 15.3 µM] | activity change, negative = cytotoxic [10]: -3.52% [at 9.19 µM] | activity change, negative = antiviral [17]: -5.5% [at 9.14 µM]
